An excerpt weighted towards active compounds, which were near 0.28% of everything screened.
NPYLR7 agonist: mosquito NPYLR7 agonism; HEK293T NPYLR7/Galpha15, GCaMP6s calcium fluorescence; activation, % at 10 µM; 0.15% of 270,000 active; in the data active = activation above about 40%;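 also: 0% = vehicle and 100% = reference agonist at the receptor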
mcGAS inh: inhibitors of mouse cGAS; 0.15% of 160,000 active; recombinant cGAS, Kinase-Glo ATP depletion luminescence; inhibition, % at 12.5 µM;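 also: 0% = negative control wells and 100% = reference inhibitor with no enzyme activity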
hcGAS lum: human cGAS inhibition; Q8N884; recombinant h-cGAS, ATP depletion, Kinase-Glo luminescence; inhibition, % at 12.5 µM; 0.081% of 290,000 active; AID 1259398;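 also: 0% = vehicle reaction and 100% = reaction without DNA for no activity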
Target sequence (Q8N884 whole entry, looked up): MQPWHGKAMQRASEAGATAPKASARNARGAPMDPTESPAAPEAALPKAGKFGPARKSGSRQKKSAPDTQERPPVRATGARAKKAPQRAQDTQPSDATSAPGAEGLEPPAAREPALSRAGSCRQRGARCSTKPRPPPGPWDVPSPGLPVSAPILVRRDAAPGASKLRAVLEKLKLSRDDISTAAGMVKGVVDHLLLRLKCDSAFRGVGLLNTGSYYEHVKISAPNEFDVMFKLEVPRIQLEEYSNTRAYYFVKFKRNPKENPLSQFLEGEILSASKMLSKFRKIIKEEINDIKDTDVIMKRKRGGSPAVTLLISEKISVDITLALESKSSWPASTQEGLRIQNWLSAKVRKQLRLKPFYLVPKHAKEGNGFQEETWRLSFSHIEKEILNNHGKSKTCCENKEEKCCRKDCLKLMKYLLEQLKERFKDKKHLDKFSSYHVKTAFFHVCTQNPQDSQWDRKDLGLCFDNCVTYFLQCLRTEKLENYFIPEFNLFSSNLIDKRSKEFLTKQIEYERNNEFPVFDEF
Active calls of the source: *; nt = no result shown; ! = not active in a repeat. Rule as the data show it, unless noted: active = inhibition above about 40%; inactive = the rest.

SMILES	NPYLR7 agonist	mcGAS inh	hcGAS lum
O=C(COCc1ccccc1)Nc1ccc(C2SCC(=O)N2c2ccc3c(c2)CCC3)cc1 (stereo unspecified)	nt	-7	-4
Cc1ccc(N2CCN(C(=O)c3snc4c(=O)n(CC(C)C)c(=O)[nH]c34)CC2)c(C)c1	-9	nt	-5
Cc1ccc(C2=NN(C(=O)CN3CCCC3)C(c3ccccc3F)C2)cc1 (stereo unspecified)	-4	-6	-4
N#CC1C(=N)SC(=N)C(C#N)C1c1cccc(F)c1 (stereo unspecified)	97*	45*	54*
COCC(=O)N(CCN1C(=O)CSC1c1ccccc1Cl)C(C)C (stereo unspecified)	33	-5	-8
COc1ccc(CN2CCN(Cc3cccn3-c3ncccn3)CC2CCO)c(C)c1C (stereo unspecified)	49*	-9	-6
COc1cc(-c2ccnc(N3CCN(S(=O)(=O)c4ccc(C(F)(F)F)cc4Cl)CC3)n2)cc(OC)c1OC	8	-4	-2
Nc1ncnc2c1ncn2C1OC(COP(=O)(O)OP(=O)(O)OP(=O)(O)OP(=O)(O)OCC2OC(n3cnc4c(N)ncnc43)C(O)C2O)C(O)C1O (stereo unspecified)	20	-1	2
COCc1[nH]n2c(=O)cc(Cc3ccccc3)nc2c1-c1ccccc1	-4	nt	56*
CSc1ccccc1NC(=O)c1cccc2cccnc12	6	nt	1
O=C1C(Br)C[C@@H]2[C@H]1C1CCC2(Br)C12OCCO2 (stereo partly specified)	-5	nt	0
O=C1c2c(O)ccc(O)c2C(=O)c2c(NCCNCCO)ccc(NCCNCCO)c21	-5	76*	42*!
O=c1cc(-c2ccccc2)[nH]n1-c1c(F)c(F)c(F)c(F)c1F	5	-4	-3
COC(=O)c1ccc(OC(=O)c2cc3c(s2)CCCC3)cc1	0	2	4
O=C(Nc1nnc(SCC2CC2)s1)c1ccc(F)cc1	-6	-6	-6
Cc1cc(NC(=O)C2CCN(C(=O)C3(c4cccs4)CCCC3)CC2)no1	0	nt	-6
Cc1cc(O)c(CN2CCN(CCO)CC2)c2c1C(=O)/C(=C/c1cc3ccccc3o1)O2	80*	-6	-4
CCOC(=O)N1CCC(NC(=O)Nc2cc(C(=O)N(C)C)ccc2C)CC1	6	0	4
Oc1cc(O)c2c(c1)O[C@H](c1ccc(O)c(O)c1)[C@@H](O)C2	-1	-5	-2
Cc1cccc(CN2CCN(c3cccc(Cl)c3)C(=O)C2C)c1 (stereo unspecified)	-1	-5	-5
CCOC(=O)c1[nH]c2c([N+](=O)[O-])cc(C)cc2c1CCN1C(=O)c2ccccc2C1=O	4	-7	4
COc1ccccc1C=C1Oc2cc(O)ccc2C1=O	17	nt	-5
Cc1ccc(/C=C2\SC(=S)N(C(C(=O)O)C(C)C)C2=O)cc1 (stereo unspecified)	-6	7	-1
COc1ccc(/C=C2N=C(/C=C/c3cccc(Cl)c3Cl)OC\2=O)cc1OC	-4	nt	-3
CN1CCC(=C2c3ccccc3C=Cc3ccccc32)CC1	-5	-4	-1
SMILES	NPYLR7 agonist	mcGAS inh	hcGAS lum
CCc1[nH]c2c(CNC(=O)Cn3ccc(=O)[nH]c3=O)cc(F)cc2c1C	5	-12	-6
O=C(CN1CCN(C/C=C/c2ccccc2)CC1)NCc1ccc2c(c1)OCO2	14	nt	8
O=S(=O)(Nc1cc(Cl)ccc1Cl)c1ccc(Cl)cc1	3	-6	-8
O=C1CNc2c(c(=O)oc3ccccc23)N1	2	nt	52*
O=c1c2ccccc2oc2ccccc12	1	-4	-8
N#CC(=Cc1ccccc1I)c1ccccn1	-1	-4	-4
O=C1/C(=C/c2cccc(Cl)c2)Oc2c1ccc(O)c2CN1CCN(CCO)CC1	50*	12	15
Nc1ncnc2c1ncn2[C@@H]1O[C@H](CO)[C@H](O)C1O (stereo partly specified)	96*	-2	-4
Cc1ccnc(SCc2cc(=O)c(OC(=O)Cc3ccc(Cl)cc3)co2)n1	-13	33	-2
COCCCN(CC(=O)N(Cc1cccn1Cc1ccc(Br)cc1)C1CCCCC1)C(=O)C(C)(C)CCl	-7	-5	-6
NC(=O)NN=Cc1cc(Br)cc(Br)c1O	1	nt	8
COC(=O)C1CCN(S(=O)(=O)c2c(F)cc(F)cc2Br)CC1	88*	nt	-8
COc1cc(C=C2COc3ccccc3C2=O)ccc1OCC#N	0	38	-5
Brc1cc2c(cc1CSc1nnnn1C1CC1)OCCO2	7	nt	-3
COc1ccc(CCN(C)C(=O)C(C)Oc2ccccc2)cc1OC (stereo unspecified)	-5	nt	-2
COc1cc(/C=C/c2nc3ccccc3o2)cc(Cl)c1O	334*	-13	-3
NS(=O)(=O)c1ccc(CCN2C(=O)c3cccc4cccc(c34)C2=O)cc1	-4	-2	1
O=C(NCCc1c[nH]c2ccccc12)NC1CCCC1	0	nt	-4
O=C(CCl)Nc1ccc2c(c1)C(=O)c1ccccc1C2=O	2	57*	2
CCOc1cc(Br)cc(/C=C2/NC(=S)NC2=O)c1O	-5	4	2
O=c1[nH]c2c(Br)c(Br)c(Cl)cc2o1	-2	90*	-1
Cc1[nH]n(-c2nc(-c3ccc(Cl)cc3)cs2)c(=O)c1N=Nc1cccc(C(=O)O)c1	-3	-2	0
O=C(O)CCCN1C(=O)/C(=C\c2ccc(O)cc2)SC1=S	61	-1	-4
O=C(c1ccc([N+](=O)[O-])cc1)N1CCCc2ccccc21	4	nt	-6
O=C1NC(=S)SC1=Cc1ccc(F)cc1	2	38	15
SMILES	NPYLR7 agonist	mcGAS inh	hcGAS lum
OC=c1ccc2cccc3nc(C(F)(F)F)nc1c23	77*	nt	4
Cc1ccc(Nc2nc(Nc3cccc(F)c3)nc3nccnc23)c(C)c1	52*	nt	-6
C(=N/Nc1nc(Nc2ccccc2)nc(N2CCOCC2)n1)/c1cccnc1	0	-5	-5
O=C1NC(=S)S/C1=C/c1cc(Br)c(O)c(Br)c1	24	43*	35
CSc1ccc(/C=N\NC(=O)c2cc(-c3ccccc3)nc3ccccc23)cc1	0	2	-1
COc1cc(OC)c(C2=NOC3(CC(=O)N(c4cccc(Cl)c4)C3=O)C2)cc1OC (stereo unspecified)	83*	nt	-7
CNC(=O)CSc1nc2c(-c3ccccc3)c(C)nn2c(=O)[nH]1	7	-3	55*
CC(=O)C1=C(O)C=C2Oc3c(C(C)=O)c(O)c(C)c(O)c3C2(C)C1=O (stereo unspecified)	1	86*	78*
CCC1c2ccsc2CCN1C(=O)Cc1n[nH]c(=O)c2ccccc12 (stereo unspecified)	7	nt	-16
Cc1cc(C)nc(SCc2cc(=O)c(OC(=O)Cc3ccc(F)cc3)co2)n1	-16	82*	5
CC1CC(C)CN(C(c2ccccc2)C2Sc3ncnn3C2=O)C1 (stereo unspecified)	7	-6	-4
COc1cccc2c1C(=O)c1c(O)c3c(c(O)c1C2=O)C[C@@](O)(C(=O)CO)C[C@@H]3O[C@H]1C[C@H](N)[C@H](O)[C@H](C)O1	-13	nt	58*
COc1cccc(CNC2CC2)c1OCc1nc(CO)cs1	46*	nt	-2

High-throughput results: PubChem BioAssay, Fisher Drug Discovery Resource Center
